The source of these data is PubChem BioAssay (NCATS).

Test [1] in a line: P-glycoprotein substrates identified in KB-8-5-11 adenocarcinoma cell line, qHTS therapeutic library screen (AID 1346987). Also: nearly all actives have a fitted effect of over 65% in size. The essentials: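 Luminescence from CellTiter-Glo, read 5 min after addition, quantified survival of KB-8-5-11 (P-gp-overexpressing) cells exposed to compounds for 72 h. AC50 was derived from concentration-response curves.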
A general note: In qHTS, concentration-response curves come from the screen itself.

A short description of test [2]: NS1 protein of Zika virus - qHTS assay to identify small molecule inhibitors in human HEK 293 cells (AID 1347053). Also: nearly all actives have a fitted effect of over 55% in size. The essentials:
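In this cell-based screen, HEK 293 cultures received compound for one hour before Zika MR766 at MOI = 0.5. NS1 was quantified 24 hours later by TR-FRET, normalized to virus-free wells and infected wells.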

Structures are written as SMILES. Values joined by “and” are separate entries in the source; they are usually repeats but may differ in a detail not shown here. Equal values may be shown once. Records with an inconclusive call do not appear. Where a call stands in place of a potency, no number is given. The source holds several records for some structures; these can differ, active in one and inactive in another. Active and inactive are the calls of the source. Calls follow the shape of the dose curve; as a rule, active = well fitted curve in the direction sought with a large enough effect; inconclusive = small, poorly fitted or top-dose-only effect, or another doubt; inactive = no such curve, though single readings can be large; an effect the other way counts as inactive or inconclusive.
Potency is read from the fitted curve at half-maximal effect.

As for `O=C(O)CCCCCCNC1c2ccccc2CCc2ccccc21`, the Potency result in test [1] and in test [2] was “inactive” each time.
As for `OC(c1ccccc1)(c1ccccc1)C1CCNCC1`, the Potency entry in test [1] and in test [2] was “inactive” throughout.
In the case of `C[C@]12CC[C@H]3[C@@H](CC=C4C[C@@H](O)CC[C@@]43C)[C@@H]1CC[C@@H]2O`, the Potency in test [1] is 11.6 µM (active). In addition, in test [2], the Potency entry was “inactive”.
Take `C[N+](C)(C)CCOC(=O)C(O)(c1ccccc1)c1ccccc1`: the Potency result in test [1] and in test [2] was “inactive” in each case.
Turning to `COc1cc(N)c(Cl)cc1C(=O)NC1CN2CCC1CC2` (centres undefined), the Potency result in test [1] and in test [2] was “inactive” in each case.
`C[C@@H]1C[C@@H]([C@H](O)CC2CC(=O)NC(=O)C2)C(=O)[C@@H](C)C1`: the Potency in test [1] is 2.31 µM (active) and 590 nM (active); in test [2] it was “inactive and 93.5 nM (active)”.
On to `CCOP(=S)(OCC)O/N=C(\C#N)c1ccccc1`, for which the Potency entry in test [1] and in test [2] was “inactive” each time.
As to `O=C(CCl)c1ccc(Cl)cc1Cl`, in test [1], the Potency is 2.91 µM (active) and 11.2 µM (active). In addition, the Potency entry in test [2] was “inactive”.
As to `C[C@H]1CNCCc2ccc(Cl)cc21`, the Potency result in test [1] and in test [2] was “inactive” throughout.
Consider `c1cc2c(c(N3CCNCC3)c1)OCCO2`, for which the Potency result in test [1] and in test [2] was “inactive” in each case.
Take `CCN(Cc1ccc(Cl)nc1)/C(=C/[N+](=O)[O-])NC`: the Potency result in test [1] and in test [2] was “inactive” in each case.
`ClCCCN1CCN(c2cccc(Cl)c2)CC1`: the Potency result in test [2] was “inactive”.
Take `CCNc1nc(Cl)nc(NCC)n1`: the Potency result in test [1] and in test [2] was “inactive” in each case.
Turning to `NC1(c2ccccc2)CCCCC1`, the Potency result in test [1] and in test [2] was “inactive” throughout.
For `CN1CCc2cc(Cl)c(O)cc2[C@H]2c3ccccc3CC[C@@H]21`, the Potency entry in test [1] and in test [2] was “inactive” throughout.
Take `CCOC(=O)NC(O)C(Cl)(Cl)Cl` (centres undefined): the Potency result in test [1] and in test [2] was “inactive” throughout.
On to `CCCCCCCCC(=O)NCc1ccc(O)c(OC)c1`, for which the Potency result in test [1] and in test [2] was “inactive” throughout.
For `CCN(CC)C(C)C(=O)c1ccccc1` (centres undefined), the Potency entry in test [1] and in test [2] was “inactive” in each case.
`C[C@H]1C(=O)O[C@@H]2CCN3CC=C(COC(=O)[C@](C)(O)[C@]1(C)O)[C@H]23`: the Potency result in test [1] and in test [2] was “inactive” in each case.
As for `CN1C2CCC(C)(C)C1CC(OC(=O)C(O)(c1cccs1)c1cccs1)C2` (centres undefined), the Potency entry in test [2] is “inactive”.
With `C[C@@H]1O[C@@H](O[C@@H]2C=C3CC[C@@H]4[C@H](CC[C@]5(C)[C@@H](c6ccc(=O)oc6)CC[C@]45O)[C@@]3(C)CC2)[C@H](O)[C@H](O)[C@H]1O`, in test [1], the Potency is 0.0197 µM (active). Further, the Potency result in test [2] was “inactive”.
For `Oc1c(Br)cc(Br)cc1Br`, in that order: “inactive” and “inactive”.
With `Nc1ccc(Cl)cc1C(=O)c1ccccc1F`, in test [2], the Potency entry is “inactive”.
For `CCC(OC(C)=O)C(CC(C)NC)(c1ccccc1)c1ccccc1` (centres undefined), in test [1], the Potency is 20 µM (active). For the same molecule, the Potency result in test [2] was “inactive”.
Take `CC(CC(C(N)=O)(c1ccccc1)c1ccccc1)N(C)C` (centres undefined): the Potency entry in test [2] is “inactive”.
For `CC(CC(C#N)(c1ccccc1)c1ccccc1)N(C)C` (centres undefined), the Potency entry in test [2] was “inactive”.
For `Nc1ccc(N)cc1`, the Potency entry in test [1] and in test [2] was “inactive” each time.
Consider `OC(O)C(Cl)(Cl)Cl`, for which the Potency entry in test [1] and in test [2] was “inactive” throughout.
`Cc1nc2ccccc2c(=O)n1-c1ccccc1Cl`: the Potency result in test [1] and in test [2] was “inactive” in each case.
With `Cc1cccc(Cc2cnc[nH]2)c1C`, the Potency result in test [1] and in test [2] was “inactive” each time.
Take `NCc1cccnc1`: the Potency result in test [1] and in test [2] was “inactive” throughout.
In the case of `C#C[C@]1(O)C=C[C@H]2[C@@H]3CCC4=CC(=O)CC[C@@H]4[C@H]3CC[C@@]21CC`, in test [1], the Potency was 6.51 µM (active). Moreover, the Potency result in test [2] was “inactive”.
For `CN(C)CCc1c[nH]c2cccc(O)c12`, the Potency entry in test [1] and in test [2] was “inactive” each time.
With `c1ccc2nc(N3CCNCC3)ccc2c1`, the Potency entry in test [1] and in test [2] was “inactive” throughout.
For the molecule `C[C@H](N)[C@H](O)c1ccc(O)c(O)c1`, the Potency entry in test [1] and in test [2] was “inactive” throughout.
Regarding `C[C@@H]1CN(C2CCC(C#N)(c3ccc(F)cc3)CC2)CC[C@]1(C(=O)O)c1ccccc1` (some centres undefined), the Potency result in test [1] and in test [2] was “inactive” in each case.
In the case of `CC(Cc1ccc2c(c1)OCO2)NO` (centres undefined), the Potency result in test [1] and in test [2] was “inactive” in each case.
With `CN(C)C(=O)Oc1cc(OC(=O)N(C)C)cc(C(O)CNC(C)(C)C)c1` (centres undefined), the Potency result in test [1] and in test [2] was “inactive” throughout.
With `COc1cc(C[C@@H](C)N)c(OC)cc1C`, in test [2], the Potency entry was “inactive”.
`Cc1ncc2n1-c1ccc(Cl)cc1C(c1ccccc1F)=NC2`: the Potency entry in test [2] was “inactive”.
For `CCOC(=O)c1ncn2c1CN(C)C(=O)c1c(I)cccc1-2`, the Potency result in test [1] and in test [2] was “inactive” throughout.
As for `CC(C)(O)C(Cl)(Cl)Cl`, the Potency entry in test [2] was “inactive”.
On to `CC1=C2[C@H]3OC(=O)[C@@H](C)[C@@H]3CC[C@@]2(C)C=CC1=O`, for which the Potency entry in test [1] and in test [2] was “inactive” throughout.
For `Oc1ccc([C@H]2CNCc3c2ccc(O)c3O)cc1O`, the Potency entry in test [1] and in test [2] was “inactive” in each case.
In the case of `C[C@]12CC[C@H]3[C@@H](CCC4=CC(=O)CC[C@@H]43)[C@@H]1CC[C@@H]2O`, the Potency in test [1] is 2.91 µM (active) and 5.8 µM (active). Also, in test [2], the Potency entry is “inactive”.
For `CCC(=O)OC1(c2ccccc2)CCN(C)CC1`, the Potency result in test [1] and in test [2] was “inactive” each time.
